Experimental data from PubChem BioAssay (NCI).
Compounds without any hit were thinned out: in the full panel of roughly 83,000, 20% have a hit.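 Growth was measured after 48 h exposure to one concentration of compound in 96-well plates. Values under 10 count as active.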 The source made the active and inactive calls.

The compounds below were run on HL-60(TB) leukemia (assay: NCI-60 one-dose screen, 48 h (100 = growth as untreated, 0 = no growth, -100 = all killed)). Details: 10 µM unless noted.

With `COc1ccc(CCN(CC(=O)N(CC(N)=O)C2CCC[C@@H]2OCc2ccccc2)C(=O)CN(C(=O)CN(CCc2ccc(Cl)cc2)C(=O)CN(C(=O)CN(C)Cc2ccccc2F)[C@H](C)C2CCCCC2)[C@H](C)C2CCCCC2)cc1OC` (stereo partly drawn) as the compound, how does the growth read?
Its growth is -24.4% (active).

With `NC(N)=NC(N)=NCCCc1ccccc1` as the compound, how does the growth read?
Its growth is 55.7% [100 µM] (inactive).

How did the growth turn out when `Cc1cc(O)ccc1O` was run?
Its growth is -14.1% (active).
